Screening data as filed in PubChem.
ROC1-CUL1 inh: inhibitors of human ROC1-CUL1 ubiquitin ligase activity. E3 ubiquitin-protein ligase RBX1 (Homo sapiens) + Cullin-1 (Homo sapiens), P62877+Q13616. in vitro K48 di-Ub FRET, acceptor:donor ratio, 45 min. inhibition, % at 10 µM. 140,000 compounds, 0.6% hits; in the data active = inhibition above about 25%
Each line names hits and unclear results; the compound was inactive in the other large screens. Shown is part of a subset that was picked to be rich in hits.

CC1=NN(c2ccccc2)C(=O)C1C(=O)c1ccc(Cl)cc1 (stereo not drawn)	none
CCC1CCc2c(sc(NC(=O)c3cc(-c4ccco4)nc4ccccc34)c2C(N)=O)C1 (stereo not drawn)	ROC1-CUL1 inh 43
Cc1ccc(-c2nnc(Nc3cccc(C(=O)O)c3)c(N)n2)cc1	none
CC(C)(C)c1ccc(CN2CCN(c3ccnc4cc(Cl)ccc34)CC2)cc1	none
CCc1nn2c(N)c(C=C3C=C(Cl)C(=O)C(Cl)=C3)c(=O)nc2s1	none
COc1ccc(NC(=S)NC(=O)C2CC2)cn1	none
COc1cc(/C=C2\SC(=S)N(Cc3ccccc3)C2=O)ccc1OCC(=O)O	none
CCN(CC)Cc1nc2ccccc2c(=O)[nH]1	none
O=C1NN(c2ccccc2)C(=O)/C1=C/c1cn(CCCOc2ccc(Cl)cc2)c2ccccc12	none
CCc1ccccc1NC(=O)c1ccc([N+](=O)[O-])o1	none
Cc1ccc2nsnc2c1S(=O)(=O)Nc1ccccc1Br	none
O=C1Oc2cccnc2C(=O)C1C(c1ccc(Cl)cc1)C1C(=O)Oc2cccnc2C1=O (stereo not drawn)	ROC1-CUL1 inh 38
Cc1ccc(N2C(=O)/C(=C/c3ccc(Br)cc3)C(=O)N(c3ccccc3)C2=S)cc1	none
COc1ccc(/C=C2\C(=O)NN(c3cccc(Cl)c3)C2=O)cc1	none
CCCC1(C2CCN(C(=O)c3ccc(F)cc3F)CC2)NC(=O)N(CCc2ccccn2)C1=O (stereo not drawn)	none
COc1cc(Cl)c(C)cc1NC(=O)CSc1ncc(S(=O)(=O)c2ccc(C(C)(C)C)cc2)c(=O)[nH]1	ROC1-CUL1 inh 53
CN(Cc1nccs1)c1nncc(-c2ccccc2F)n1	none
C=C(C)CSc1nc2sc3c(c2c(=O)n1Cc1ccccc1)CCCC3	none
CC1CC(=O)c2cnc(N3CCC(Cc4ccccc4)CC3)nc2C1 (stereo not drawn)	none
Cc1cc(CN(C)C(=O)C2(N(C)Cc3ccccc3)Cc3ccccc3C2)on1	none
CC(=O)NC1C(=O)N(c2ccccc2)N=C1C (stereo not drawn)	none
O=c1oc2c(cc(NS(=O)(=O)c3ccc4ccccc4c3)c3ccccc32)s1	none
CC1=C(C#N)C(=O)NC(=O)/C1=C/c1ccc(-c2ccc(Cl)c(C(=O)OC(C)C)c2)o1	ROC1-CUL1 inh 86
CCCCCCCc1nn2c(N)c(C=C3C=C(Cl)C(=O)C(Cl)=C3)c(=O)nc2s1	ROC1-CUL1 inh 95
O=C1NC(=Nc2ccccc2)S/C1=C/c1ccc(-c2ccc(Cl)cc2Cl)o1	none
C=CCNCc1ccc(OCC(O)CN2CCCC2)c(OC)c1 (stereo not drawn)	none
Cc1ccccc1NC(=O)CN1C(=O)S/C(=C\c2ccc(-c3cccc(C(=O)O)c3C)o2)C1=O	none
Cn1nccc1C(=O)NC(C)(C)CC(C)(C)C	none
c1ccc2c(c1)ccc1nsnc12	none
COc1ccc(-c2[nH]nc3c2C(c2ccoc2)C(C#N)C(=N)O3)cc1 (stereo not drawn)	none
CSc1nsc(SCSc2nnc(-c3ccccc3)o2)n1	none
CCN=C1CC=CC=C(C(=O)/C=C/c2cccc(OC)c2OC)C1=O	none
CN(C)c1ncc(CN2CCC(n3nccc3NC(=O)C3CCOC3)CC2)s1 (stereo not drawn)	none
COc1ccc(CN2CCC(C(Cc3ccccc3)N(C(=O)c3ccco3)C3CC3)CC2)cc1C (stereo not drawn)	none
CC(=O)c1c(C)nc2sc3c(=O)[nH]nnc3c2c1-c1ccc(Cl)cc1	none
O=C(CN1C(=O)S/C(=C\c2cc(Cl)cc(Br)c2O)C1=O)Nc1ccccc1F	ROC1-CUL1 inh 26
Clc1ccc(C2C3CCCCC3(N3CCCC3)ON2c2ccccc2)cc1 (stereo not drawn)	none
CCOc1ccc2cc(S(=O)(=O)O)ccc2c1N	none
N#CC1C(=N)Oc2cc(O)c(C=Nc3cccc(F)c3)cc2C1c1ccco1 (stereo not drawn)	ROC1-CUL1 inh 48
O=c1[nH]nnc2c1sc1nc3c(c(-c4ccc(Cl)cc4)c12)CCCC3	none
CCN1CCN(CC(O)COc2ccc(Cl)cc2C)CC1 (stereo not drawn)	none
Cc1ccc(-c2csc3ncn(CC(=O)OC4CCCCC4)c(=O)c23)cc1C	none
O=C(CN1CCN(c2cc(Cl)cc3ncccc23)CC1)c1ccc(O)c(O)c1	ROC1-CUL1 inh 84
CCC(c1ccccc1)c1n[nH]c2c1CN(C(=O)c1ccon1)CC2 (stereo not drawn)	none
COc1ccc(Br)cc1/C=C1/C(=O)NN(c2cccc(Cl)c2)C1=O	ROC1-CUL1 inh 89
CC(C)(C)CN1CCCC2(CCN(C(=O)c3cnccn3)C2)C1 (stereo not drawn)	none
COc1ccc(/C=C/c2nn([C@@H]3OC(COC(C)=O)[C@@H](OC(C)=O)C(OC(C)=O)[C@H]3OC(C)=O)c(=S)n(N)c2=O)cc1 (stereo partly drawn)	none
COc1cccc(/C=N/NS(=O)(=O)c2ccc(C)cc2)c1O	none
Cc1c(/C=C2/C(=O)NC(=S)N(c3cccc(Cl)c3Cl)C2=O)c2ccccc2n1C	none
CCc1ccc(CNc2ncn[nH]2)cc1	none
COc1ccc2c(c1)c(N1CCN(C)CC1)nc1c3ccsc3ccc21	none
CCOCCOC(=O)C1=C(C)N(C)C(=O)NC1c1cc(Br)c(O)c(OC)c1 (stereo not drawn)	none
Cc1cc(N2C(=O)C(=O)C(C(=O)c3cccs3)C2c2ccc(Br)cc2)no1 (stereo not drawn)	none
CCc1ccccc1NC(=O)c1sc2nc3c(c(-c4ccc(C)o4)c2c1N)CCCC3	none
CCCc1nn2c(N)c(C=C3C=C(Br)C=CC3=O)c(=O)nc2s1	none
O=C(NC(=S)Nc1cccc(Cl)c1Cl)c1cccs1	none
Cc1cc(C)nc(NC(=NCCC(C)C)NS(=O)(=O)c2ncn[nH]2)n1	none
Cc1cccc(OCC(=O)N/N=C/c2cccn2-c2ccc([N+](=O)[O-])cc2)c1	none
O=C(Nc1ccc(-c2ccc(NC(=O)C3CCCCC3)cc2)cc1)C1CCCCC1	none
N#Cc1ccccc1COc1ccc(/C=C2/SC(=Nc3cccc(C(=O)O)c3)NC2=O)cc1	ROC1-CUL1 inh 89
COC(=O)c1ccc(/C=C2\SC(=S)N(CCCCCC(=O)O)C2=O)cc1	ROC1-CUL1 inh 80.7
Cc1noc(C)c1C(=O)Nc1sc2c(c1C(N)=O)CCCCCC2	none
C=CCN=C(N)SCc1nc2ccccc2c(=O)[nH]1	ROC1-CUL1 inh 36
O=C(O)c1sccc1-c1ccsc1	none
CN(CCN1CCOCC1)C(=O)C1(N(C)C)Cc2ccccc2C1	none
CC1=C([N+](=O)[O-])CS(=O)(=O)/C1=C\c1ccco1	none
Cc1ccc(OCCCOc2c(Cl)cc(Cl)cc2/C=C2\C(=O)NN(c3ccccc3)C2=O)cc1	ROC1-CUL1 inh 77.4
CN1C(=N)C(C(=O)c2ccccc2)C=NC1=O (stereo not drawn)	none
CC(=O)c1coc2c1C(=O)c1ccccc1C2=O	ROC1-CUL1 inh 34
COc1ccc(-c2[nH]nc3c2C(c2ccc(Br)cc2)C(C#N)C(=N)O3)cc1 (stereo not drawn)	none
O=C(OCCOc1ccccc1)c1ccc(-c2ccccc2)cc1	none
